ALR inh = blocks human ALR sulfhydryl oxidase activity | P55789 | purified ALR, DTT oxidation, H2O2 HRP-luminol luminescence | inhibition, % (test concentration not listed) | hit rate 3.8% among 290,000;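 active = mean replicate inhibition above about 79%, with every replicate also reaching it, limit read from the data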
Target sequence (P55789 whole entry, looked up): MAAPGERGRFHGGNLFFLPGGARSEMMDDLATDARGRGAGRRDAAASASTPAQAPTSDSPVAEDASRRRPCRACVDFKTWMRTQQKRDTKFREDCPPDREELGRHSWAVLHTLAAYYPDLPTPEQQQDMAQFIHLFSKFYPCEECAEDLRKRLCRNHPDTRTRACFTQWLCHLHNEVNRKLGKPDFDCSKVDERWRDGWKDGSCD
JMJD2C inh = blocks human GASC-1 demethylase activity; Q9H3R0; GST-JMJD2C(1-420) H3K9me3 demethylation, DELFIA europium; inhibition, % at 2.35 µM; hit rate 0.069% among 330,000; AID 2099;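 active = more than half of a compound's replicate wells show inhibition beyond 50%, single wells judged on their own value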;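 also: signal counts dimethyl H3K9 product captured on neutravidin plate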
Target sequence (Q9H3R0 1-420 limits assumed): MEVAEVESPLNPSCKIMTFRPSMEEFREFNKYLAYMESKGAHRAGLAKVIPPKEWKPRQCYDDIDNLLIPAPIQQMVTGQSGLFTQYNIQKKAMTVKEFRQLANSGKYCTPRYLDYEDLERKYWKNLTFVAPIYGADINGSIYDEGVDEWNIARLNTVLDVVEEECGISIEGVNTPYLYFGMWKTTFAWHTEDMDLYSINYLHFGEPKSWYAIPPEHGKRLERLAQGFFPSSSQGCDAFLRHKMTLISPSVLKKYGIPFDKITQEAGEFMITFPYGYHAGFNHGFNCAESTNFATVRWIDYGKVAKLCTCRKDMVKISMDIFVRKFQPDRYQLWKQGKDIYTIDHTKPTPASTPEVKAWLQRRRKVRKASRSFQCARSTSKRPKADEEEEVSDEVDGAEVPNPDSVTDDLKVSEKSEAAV
MIN6 prolif = induces beta-cell replication in MIN6 cells | MIN6 cells proliferation, ATPlite luminescence, 48 h; cells starved in 0.2% serum; 100% = growth in 10% serum | proliferation, % at 10 µM | hit rate 0.29% among 330,000 | AID 2380;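 active = compounds whose signal lies at least 3.5 SD above the mean of all wells on their plate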
SMARCA2 activ = increases SMARCA2 function in MMTV reporter cells; MG213 cells, MMTV-luciferase reporter, dexamethasone, overnight; activation, % at 9.1 µM; hit rate 1% among 370,000; in the data active = activation above about 7.8%
Exocytosis inh = blocks lytic granule exocytosis | TALL-104 LAMP-1 surface exposure, flow cytometry; cells stimulated with thapsigargin and PMA | inhibition, % at 10 µM | hit rate 0.66% among 360,000;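 active = inhibition above about 55%, limit read from the data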
M18AAP inhibitor = blocks P. falciparum M18 aspartyl aminopeptidase. recombinant PfM18AAP, H-Glu-NHMec fluorogenic cleavage. inhibition, % at 7.35 µM. hit rate 1.2% among 290,000;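 active = inhibition above the campaign mean inhibition over all tested compounds plus 3 SD, cut at about 28% in these data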
Of the large screens only hits and unclear results are named; the others gave an inactive call. Hits are enriched below; roughly 5.4% of the tested compounds scored in any of these assays.

CC(=O)CC(=O)O[C@@H]1C=C[C@H](NC(=O)OC(C)(C)C)C1	none (no result: ALR inh, JMJD2C inh, MIN6 prolif, Exocytosis inh, M18AAP inhibitor)
COc1ccc(S[C@]2(C(=O)N3CCCC3)CC(=O)N(C(=O)CCc3ccccc3)[C@@H]2c2ccc(OC)cc2)cc1	none (no result: ALR inh, JMJD2C inh, MIN6 prolif, Exocytosis inh, M18AAP inhibitor)
COc1ccc(-c2[nH]c(-c3ccc(C)cc3)nc2SCC(=O)Nc2nccs2)cc1	ALR inh 94
CCOc1cc(C(c2c(C)[nH][nH]c2=O)c2c(C)[nH][nH]c2=O)ccc1O	ALR inh 95, M18AAP inhibitor 30
O=C1OCC/C1=C\c1ccc(O)cc1	ALR inh 98
CCOC(=O)/C(=C\c1cn(C)c2ccccc12)[N+](=O)[O-]	ALR inh 95
COc1cc2c(c(OC)c1OC)[C@@]1(c3ccccc3)CCCC[C@H]1[C@@H]2NC(=O)C(F)(F)F	none (no result: ALR inh, JMJD2C inh, MIN6 prolif, Exocytosis inh, M18AAP inhibitor)
CC(=NNC(=O)c1ccccc1N)c1ccccc1O	none (no result: ALR inh, JMJD2C inh, MIN6 prolif, SMARCA2 activ, M18AAP inhibitor)
CC1=CC2=NC(=O)/C(=C\c3cc(C)n(-c4ccccc4)c3C)C(=N)N2O1	none
COc1ccc(C(=O)OCCCN(C)C2CN(Cc3cn(Cc4ccc([N+](=O)[O-])cc4)nn3)S(=O)(=O)C2)cc1OC (configuration not stated)	none (no result: ALR inh, JMJD2C inh, MIN6 prolif, Exocytosis inh, M18AAP inhibitor)
Cc1cccc(-n2c(CCn3nc(C)c([N+](=O)[O-])c3C)n[nH]c2=S)c1	ALR inh 92
COc1ccc(NC(=O)CSc2nc3c(c(=O)n2-c2ccccc2OC)SCC3)cc1	none
CCS(=O)(=O)N1CCN=C1SCc1cccc(F)c1	none
COC(=O)[C@]12C[C@H](CC(=O)NCC3CCCCC3)C(=O)N(Cc3ccc4c(c3)OCO4)C1=C[C@H](COCc1ccccc1)O[C@@H]2C	none (no result: ALR inh, JMJD2C inh, MIN6 prolif, Exocytosis inh, M18AAP inhibitor)
COc1ccc(/C=C/C(=O)NC(=S)NNC(=O)c2cccs2)cc1OC	ALR inh 99
CN(C)c1ccc(NC(=O)CSc2nc3c(c(=O)[nH]2)CCCC3)cc1	ALR inh 96 (no result: SMARCA2 activ)
O=[N+]([O-])c1cccc(OCCCN2CCC(Cc3ccccc3)CC2)c1	Exocytosis inh 86 (no result: ALR inh, MIN6 prolif)
C=C(C)CSc1nnc(-c2cc(-c3ccccc3)n[nH]2)n1N	none (no result: ALR inh, JMJD2C inh, MIN6 prolif, Exocytosis inh, M18AAP inhibitor)
COc1ccc2nc(Nc3ccccc3OC)sc2c1	ALR inh 99
O=[N+]([O-])c1cccnc1Oc1ccc(F)cc1	none
CCOC(=O)N1CCC(=NNc2nc3ccccc3s2)CC1	M18AAP inhibitor 29.4
O=C1c2ccccc2C(Nc2ccc3c(c2)OCCO3)N1Cc1ccccc1 (configuration not stated)	ALR inh 98 (no result: SMARCA2 activ, M18AAP inhibitor)
O=C(O)/C=C/c1ccc(O)c(O)c1	ALR inh 98, M18AAP inhibitor 82
O=C(Oc1cccc(C(=S)N2CCCCC2)c1)c1ccccc1	none
Cc1cccc(NC(=O)CCS(=O)(=O)c2ccccc2)c1C	none (no result: ALR inh, JMJD2C inh, MIN6 prolif, Exocytosis inh, M18AAP inhibitor)
COc1ccc(S(=O)(=O)Nc2c(C(=O)O)[nH]c3ccccc23)cc1OC	none
CN1Cc2nnn(Cc3ccccc3)c2-c2cc(F)ccc2S1(=O)=O	none (no result: ALR inh, JMJD2C inh, MIN6 prolif, Exocytosis inh, M18AAP inhibitor)
COc1cccc(N2CCN(C(=O)c3ccc(CS(=O)c4ccccc4C)o3)CC2)c1 (configuration not stated)	ALR inh 91
CCOC(=O)C(=O)Nc1nc(-c2ccccc2)c(-c2ccccc2)o1	ALR inh 88
Cc1ccc(-c2nc3cnccn3c2Nc2ccc3c(c2)OCO3)cc1	none (no result: ALR inh)
Cc1nc(N2CCN(C)CC2)c2cc(-c3ccccc3)sc2n1	ALR inh 97
COCCn1c(SCC(=O)Nc2cc(C)cc(C)c2)nnc1C(C)C	ALR inh 100
COc1ccc2nc(NC(=O)CSCc3c(C)noc3C)sc2c1	none (no result: M18AAP inhibitor)
CC1(C)CC(NC(=O)C2CCC(=O)N(C3CC3)C2)CC(C)(C)C1 (configuration not stated)	none
COc1ccc(NC(=O)CN2CCN(c3nc(-c4cccc(OC)c4)cs3)CC2)cc1	ALR inh 98.9
c1ccc(N2N=C(c3cccs3)CC2c2ccco2)cc1 (configuration not stated)	ALR inh 97
COC(=O)C1CN(CC(C)C)CCS(=O)(=O)N1Cc1cccc(Cl)c1 (configuration not stated)	none (no result: ALR inh, JMJD2C inh, MIN6 prolif, Exocytosis inh, M18AAP inhibitor)
Cc1nc2sc(C#N)c(N)c2c2c1CCCC2	none
CCCCCCCCN1C(=O)[C@@H](CC(=O)NCc2cccc(C(F)(F)F)c2)C[C@@]2(C(=O)OC)C1=C[C@H](C(C)(C)C)O[C@@H]2C	none (no result: ALR inh, JMJD2C inh, MIN6 prolif, Exocytosis inh, M18AAP inhibitor)
CC(C)n1c(NCc2ccccc2O)nc2ccccc21	ALR inh 98
COCCn1c(SCC(=O)Nc2cccc(NC(C)=O)c2)nc2c([nH]c3ccccc32)c1=O	ALR inh 98
CC(C)NC(=O)[C@]1(C#N)CC(=O)N(C)[C@@H]1c1ccccc1	none (no result: ALR inh, JMJD2C inh, MIN6 prolif, Exocytosis inh, M18AAP inhibitor)
COc1ccc(N2CCN(CC(=O)NCc3ccc(Cl)cc3)CC2)cc1	ALR inh 88.6
CCCCCCCCN1C(=O)[C@@H](CC(=O)N2CCOCC2)C[C@@]2(C(=O)OC)C1=C[C@H](COCc1ccccc1)O[C@@H]2C	none (no result: ALR inh, JMJD2C inh, MIN6 prolif, Exocytosis inh, M18AAP inhibitor)
COc1ccc(-c2nc(CS(=O)CC(=O)NC3CCCC(C)C3C)c(C)o2)cc1OC (configuration not stated)	ALR inh 99
Cc1ccc(-c2nc(CS(=O)CC(=O)NC3CCCC(C)C3C)c(C)o2)cc1 (configuration not stated)	ALR inh 99
CCN(CC)CCC(c1ccc(N(C)C)cc1)c1c(O)cc(OC)cc1OC (configuration not stated)	ALR inh 99 (no result: M18AAP inhibitor)
Cc1cccc(C)c1NC(=O)C(c1ccccc1OC(F)(F)F)N1CCC(c2ccccc2)CC1 (configuration not stated)	none (no result: ALR inh, JMJD2C inh, MIN6 prolif, M18AAP inhibitor)
O=C(CSC1=NS(=O)(=O)c2ccccc21)Nc1ccccc1	ALR inh 98.7
Cc1ccc(OCCn2cc(/C(N)=N/O)c3ccccc32)cc1C	ALR inh 78
O=S1(=O)C=C(Sc2ccc(Cl)cc2)c2ccccc2C1Cc1ccc(F)cc1 (configuration not stated)	none (no result: ALR inh, JMJD2C inh, MIN6 prolif, Exocytosis inh, M18AAP inhibitor)
Cc1nn(CC(O)CN2c3ccccc3Sc3ccccc32)c(C)c1Br (configuration not stated)	none
CC(C)C[C@H]1COc2cccc(N3CCCCC3)c2S(=O)(=O)N1	none (no result: ALR inh, JMJD2C inh, MIN6 prolif, Exocytosis inh, M18AAP inhibitor)
CCOc1ccc(-c2nc(CSCC(=O)NCc3ccco3)c(C)o2)cc1	ALR inh 97.6
CC1(C)CC(=O)C(=Cc2cn(-c3ccccc3)nc2-c2ccccc2)C(=O)C1	Exocytosis inh 56 (no result: M18AAP inhibitor)
COc1ccccc1N1CCN(C(=O)c2ccc(CSc3ccccc3)cc2)CC1	none
CCn1c(CS(=O)Cc2ccc(Cl)cc2Cl)nnc1SCc1c(Cl)cccc1Cl (configuration not stated)	ALR inh 99 (no result: SMARCA2 activ)
O=C(O)c1ccccc1CSC1=NCCS1	ALR inh 98
O=C(CNS(=O)(=O)c1cc2ccccc2s1)N1CCN(c2ccccn2)CC1	none (no result: ALR inh, JMJD2C inh, MIN6 prolif, Exocytosis inh, M18AAP inhibitor)
O=C(NC1CCCCN(Cc2cccc(F)c2)C1=O)c1ccc2ccccc2c1 (configuration not stated)	none (no result: ALR inh, JMJD2C inh, MIN6 prolif, Exocytosis inh, M18AAP inhibitor)
Fc1ccccc1-c1n[nH]c(=S)n1N=Cc1cccc(OCc2ccccc2)c1	none (no result: ALR inh, JMJD2C inh, MIN6 prolif, Exocytosis inh, M18AAP inhibitor)
Cc1sc(NC(=O)c2ccccc2F)c(CN2CCCCC2)c1C	ALR inh 95.2

Screening results: PubChem, several laboratories
